Key:
Assay in all cases: DAPPL (digital affinity profiling via proximity ligation, sequencing); 10 mM Tris-HCl pH 7.5, 50 mM NaCl, 1 mM DTT, 4% glycerol, room temperature, 30 min; GST-TFs on glutathione beads, 16-mer random dsDNA library, 0.1% formaldehyde crosslink after washing; high values mean tight binding
FLI1 = biological target: T1, FLI1 (Homo sapiens, UniProt Q01543 1-452); conditions: protein: recombinant; tags: N-terminal GST; dsDNA, one strand shown
T1 sequence: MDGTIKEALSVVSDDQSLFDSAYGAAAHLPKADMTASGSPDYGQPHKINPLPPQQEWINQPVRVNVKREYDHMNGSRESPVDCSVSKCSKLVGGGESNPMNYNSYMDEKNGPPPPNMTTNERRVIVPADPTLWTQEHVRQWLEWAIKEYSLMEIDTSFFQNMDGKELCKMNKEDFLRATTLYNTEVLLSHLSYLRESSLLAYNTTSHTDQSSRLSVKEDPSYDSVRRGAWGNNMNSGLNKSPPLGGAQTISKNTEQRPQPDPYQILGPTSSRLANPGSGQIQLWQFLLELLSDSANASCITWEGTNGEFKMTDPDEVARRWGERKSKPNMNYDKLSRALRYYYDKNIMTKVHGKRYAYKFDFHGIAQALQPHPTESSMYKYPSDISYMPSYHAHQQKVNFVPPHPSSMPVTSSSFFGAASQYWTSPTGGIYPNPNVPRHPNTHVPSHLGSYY
Summary of the method: (§1)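 Pools of DNA-barcoded human transcription factors, expressed in yeast as GST fusions on glutathione beads and combined with a tag-only sample, were incubated with 200 nmole of a 16-mer random double-stranded DNA library. Incubation took 30 min at room temperature in Tris/NaCl/DTT/glycerol buffer and was followed by washing, 0.1% formaldehyde crosslinking, proximity ligation (BsaI/T4 ligase, 1 h, 37 °C), PCR amplification and sequencing on an Illumina NextSeq500. Binding signal is the ratio of a hexamer's read frequency for a factor to its frequency for the tag-only sample.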

ELK1 = biological target: T2, ELK1 (Homo sapiens, UniProt P19419 1-428); conditions: protein: recombinant; tags: N-terminal GST; dsDNA, one strand shown
T2 sequence: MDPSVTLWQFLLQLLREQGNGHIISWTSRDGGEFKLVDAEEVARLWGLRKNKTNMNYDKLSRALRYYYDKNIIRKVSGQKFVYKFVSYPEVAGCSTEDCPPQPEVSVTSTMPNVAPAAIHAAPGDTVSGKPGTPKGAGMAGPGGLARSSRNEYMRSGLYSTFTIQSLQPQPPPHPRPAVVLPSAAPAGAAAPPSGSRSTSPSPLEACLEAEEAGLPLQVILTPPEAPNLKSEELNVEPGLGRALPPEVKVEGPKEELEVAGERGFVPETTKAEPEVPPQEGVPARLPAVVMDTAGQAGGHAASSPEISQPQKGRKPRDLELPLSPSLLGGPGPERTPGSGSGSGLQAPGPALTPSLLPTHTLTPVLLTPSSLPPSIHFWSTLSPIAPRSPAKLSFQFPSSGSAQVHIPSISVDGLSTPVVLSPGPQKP
Summary of the method: as §1

GABPA = biological target: T3, GABPA (Homo sapiens, UniProt Q06546 1-454); conditions: protein: recombinant; tags: N-terminal GST; dsDNA, one strand shown
T3 sequence: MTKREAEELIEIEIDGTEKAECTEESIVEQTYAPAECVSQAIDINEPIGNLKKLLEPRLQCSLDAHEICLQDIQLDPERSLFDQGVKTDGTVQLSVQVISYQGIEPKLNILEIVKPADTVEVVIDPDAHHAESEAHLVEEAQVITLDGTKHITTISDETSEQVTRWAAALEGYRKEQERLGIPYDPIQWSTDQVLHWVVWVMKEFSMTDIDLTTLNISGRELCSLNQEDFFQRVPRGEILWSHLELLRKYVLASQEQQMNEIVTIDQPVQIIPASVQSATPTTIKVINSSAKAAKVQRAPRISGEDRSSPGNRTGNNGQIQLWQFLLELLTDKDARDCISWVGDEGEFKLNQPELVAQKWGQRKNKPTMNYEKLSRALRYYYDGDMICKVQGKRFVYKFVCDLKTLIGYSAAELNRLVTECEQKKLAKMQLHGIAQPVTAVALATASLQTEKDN
Summary of the method: as §1

ERG = biological target: T4, ERG (Homo sapiens, UniProt P11308 1-479); conditions: protein: recombinant; tags: N-terminal GST; dsDNA, one strand shown
T4 sequence: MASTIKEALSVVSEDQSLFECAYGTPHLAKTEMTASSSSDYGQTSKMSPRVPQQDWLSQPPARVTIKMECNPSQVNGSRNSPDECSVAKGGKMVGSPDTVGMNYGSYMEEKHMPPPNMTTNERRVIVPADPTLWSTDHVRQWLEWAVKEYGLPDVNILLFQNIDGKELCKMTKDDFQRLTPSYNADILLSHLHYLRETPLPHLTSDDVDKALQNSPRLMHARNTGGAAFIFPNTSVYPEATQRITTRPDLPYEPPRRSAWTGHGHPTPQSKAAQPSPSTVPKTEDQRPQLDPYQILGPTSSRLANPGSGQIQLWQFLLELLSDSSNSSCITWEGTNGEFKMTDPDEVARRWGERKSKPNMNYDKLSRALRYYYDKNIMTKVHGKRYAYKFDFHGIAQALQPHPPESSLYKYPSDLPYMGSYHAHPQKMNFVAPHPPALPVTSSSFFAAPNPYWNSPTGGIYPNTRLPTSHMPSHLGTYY
Summary of the method: as §1

ELF1 = ELF1 (Homo sapiens, UniProt P32519 1-619); conditions: protein: recombinant; tags: N-terminal GST; dsDNA, one strand shown
ELF1, sequence (P32519 whole entry): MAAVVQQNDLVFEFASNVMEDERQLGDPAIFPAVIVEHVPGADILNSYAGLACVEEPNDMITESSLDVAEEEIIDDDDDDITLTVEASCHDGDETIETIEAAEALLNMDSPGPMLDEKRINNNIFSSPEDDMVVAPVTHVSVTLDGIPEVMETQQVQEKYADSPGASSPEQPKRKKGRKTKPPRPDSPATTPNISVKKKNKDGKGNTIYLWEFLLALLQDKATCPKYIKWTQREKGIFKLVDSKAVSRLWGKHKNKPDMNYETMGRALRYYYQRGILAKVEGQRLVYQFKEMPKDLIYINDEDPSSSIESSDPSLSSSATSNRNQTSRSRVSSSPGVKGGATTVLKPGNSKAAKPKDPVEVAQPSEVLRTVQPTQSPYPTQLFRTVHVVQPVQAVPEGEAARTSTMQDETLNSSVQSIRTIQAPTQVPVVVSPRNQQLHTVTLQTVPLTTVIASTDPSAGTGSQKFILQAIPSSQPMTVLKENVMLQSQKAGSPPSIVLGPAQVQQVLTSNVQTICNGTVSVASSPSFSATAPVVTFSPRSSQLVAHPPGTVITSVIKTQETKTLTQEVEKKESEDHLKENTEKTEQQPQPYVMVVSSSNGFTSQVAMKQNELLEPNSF
Summary of the method: as §1

EHF = biological target: T5, EHF (Homo sapiens, UniProt Q9NZC4 1-300); conditions: protein: recombinant; tags: N-terminal GST; dsDNA, one strand shown
T5 sequence: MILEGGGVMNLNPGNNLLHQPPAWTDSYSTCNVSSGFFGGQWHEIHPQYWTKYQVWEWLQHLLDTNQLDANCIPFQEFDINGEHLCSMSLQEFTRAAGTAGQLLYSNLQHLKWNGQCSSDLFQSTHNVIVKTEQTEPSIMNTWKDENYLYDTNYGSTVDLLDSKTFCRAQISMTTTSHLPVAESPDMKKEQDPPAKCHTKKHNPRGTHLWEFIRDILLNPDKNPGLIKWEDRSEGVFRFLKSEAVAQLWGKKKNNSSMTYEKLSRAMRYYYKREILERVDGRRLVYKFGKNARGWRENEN
Summary of the method: as §1

SPI1 = SPI1 (Homo sapiens, UniProt P17947 1-270); conditions: protein: recombinant; tags: N-terminal GST; dsDNA, one strand shown
Summary of the method: as §1

SPIB = SPIB (Homo sapiens, UniProt Q01892 1-262); conditions: protein: recombinant; tags: N-terminal GST; dsDNA, one strand shown
SPIB, sequence (Q01892 whole entry): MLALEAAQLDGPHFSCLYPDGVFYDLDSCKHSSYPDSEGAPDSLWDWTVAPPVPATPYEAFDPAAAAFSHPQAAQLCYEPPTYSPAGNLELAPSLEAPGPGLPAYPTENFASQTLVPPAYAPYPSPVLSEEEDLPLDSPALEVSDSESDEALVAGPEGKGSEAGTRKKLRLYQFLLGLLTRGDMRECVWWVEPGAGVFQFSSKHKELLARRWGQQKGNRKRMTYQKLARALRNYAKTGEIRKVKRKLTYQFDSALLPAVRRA
Summary of the method: as §1

ELK3 = biological target: T6, ELK3 (Homo sapiens, UniProt P41970 1-407); conditions: protein: recombinant; tags: N-terminal GST; dsDNA, one strand shown
T6 sequence: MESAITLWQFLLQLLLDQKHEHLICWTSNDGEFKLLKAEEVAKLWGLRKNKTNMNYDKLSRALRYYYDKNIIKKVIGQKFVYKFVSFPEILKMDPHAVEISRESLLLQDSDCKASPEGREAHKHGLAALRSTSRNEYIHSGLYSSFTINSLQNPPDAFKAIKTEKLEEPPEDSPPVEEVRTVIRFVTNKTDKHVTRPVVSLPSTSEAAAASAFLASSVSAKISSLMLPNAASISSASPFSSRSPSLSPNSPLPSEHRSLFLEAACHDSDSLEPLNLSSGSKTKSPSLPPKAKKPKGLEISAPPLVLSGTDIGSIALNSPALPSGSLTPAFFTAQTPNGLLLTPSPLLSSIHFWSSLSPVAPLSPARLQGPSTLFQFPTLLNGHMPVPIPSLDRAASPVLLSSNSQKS
Summary of the method: as §1

FEV = biological target: T7, FEV (Homo sapiens, UniProt Q99581 1-238); conditions: protein: recombinant; tags: N-terminal GST; dsDNA, one strand shown
T7 sequence: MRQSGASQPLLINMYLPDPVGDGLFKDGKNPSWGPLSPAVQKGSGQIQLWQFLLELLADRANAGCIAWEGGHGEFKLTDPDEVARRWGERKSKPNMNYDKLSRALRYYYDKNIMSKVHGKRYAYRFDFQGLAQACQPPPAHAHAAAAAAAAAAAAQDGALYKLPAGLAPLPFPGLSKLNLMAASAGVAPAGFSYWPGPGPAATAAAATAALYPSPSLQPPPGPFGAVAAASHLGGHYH
Summary of the method: as §1

ETV5 = ETV5 (Homo sapiens, UniProt P41161 1-510); conditions: protein: recombinant; tags: N-terminal GST; dsDNA, one strand shown
ETV5, sequence (P41161 whole entry): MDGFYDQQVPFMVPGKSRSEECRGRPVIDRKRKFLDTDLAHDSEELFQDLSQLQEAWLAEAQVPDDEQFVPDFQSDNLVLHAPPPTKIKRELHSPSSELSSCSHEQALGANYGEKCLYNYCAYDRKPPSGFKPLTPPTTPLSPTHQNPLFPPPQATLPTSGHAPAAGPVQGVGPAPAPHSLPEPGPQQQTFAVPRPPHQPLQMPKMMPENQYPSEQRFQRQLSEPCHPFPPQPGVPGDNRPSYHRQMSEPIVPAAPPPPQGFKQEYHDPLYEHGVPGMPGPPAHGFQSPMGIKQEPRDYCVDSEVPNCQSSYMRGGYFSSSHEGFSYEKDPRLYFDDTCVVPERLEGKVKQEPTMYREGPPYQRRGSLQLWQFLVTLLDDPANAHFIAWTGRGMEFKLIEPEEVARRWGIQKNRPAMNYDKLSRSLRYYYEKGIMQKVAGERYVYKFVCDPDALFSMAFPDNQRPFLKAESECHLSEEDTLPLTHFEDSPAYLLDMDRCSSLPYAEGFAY
Summary of the method: as §1

HSF1 = HSF1 (Homo sapiens, UniProt Q00613 1-529); conditions: protein: recombinant; tags: N-terminal GST; chain copies: 3; dsDNA, one strand shown
HSF1, sequence (Q00613 whole entry): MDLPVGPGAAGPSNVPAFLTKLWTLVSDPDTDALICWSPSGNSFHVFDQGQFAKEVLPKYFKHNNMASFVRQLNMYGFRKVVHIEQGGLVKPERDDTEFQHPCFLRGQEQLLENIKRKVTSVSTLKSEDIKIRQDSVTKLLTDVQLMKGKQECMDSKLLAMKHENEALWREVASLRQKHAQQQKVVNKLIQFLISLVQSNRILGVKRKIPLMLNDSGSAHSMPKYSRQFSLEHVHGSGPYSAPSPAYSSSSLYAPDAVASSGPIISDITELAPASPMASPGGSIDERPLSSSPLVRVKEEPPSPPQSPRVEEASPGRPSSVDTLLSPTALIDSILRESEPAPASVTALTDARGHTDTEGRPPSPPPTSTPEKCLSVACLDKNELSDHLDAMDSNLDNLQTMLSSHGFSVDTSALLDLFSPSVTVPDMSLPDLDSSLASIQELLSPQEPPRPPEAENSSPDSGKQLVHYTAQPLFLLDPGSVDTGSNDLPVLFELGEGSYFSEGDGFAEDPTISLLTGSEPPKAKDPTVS
Summary of the method: as §1

SPIC = biological target: T8, SPIC (Homo sapiens, UniProt Q8N5J4 1-248); conditions: protein: recombinant; tags: N-terminal GST; dsDNA, one strand shown
T8 sequence: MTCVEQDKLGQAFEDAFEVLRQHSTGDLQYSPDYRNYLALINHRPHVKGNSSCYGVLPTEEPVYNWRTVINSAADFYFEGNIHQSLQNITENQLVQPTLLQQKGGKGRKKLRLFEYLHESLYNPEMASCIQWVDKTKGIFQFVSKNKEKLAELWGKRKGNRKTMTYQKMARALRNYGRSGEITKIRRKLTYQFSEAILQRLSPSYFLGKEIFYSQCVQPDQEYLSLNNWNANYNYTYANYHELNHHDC
Summary of the method: as §1

ELF4 = ELF4 (Homo sapiens, UniProt Q99607 1-663); conditions: protein: recombinant; tags: N-terminal GST; dsDNA, one strand shown
ELF4, sequence (Q99607 whole entry): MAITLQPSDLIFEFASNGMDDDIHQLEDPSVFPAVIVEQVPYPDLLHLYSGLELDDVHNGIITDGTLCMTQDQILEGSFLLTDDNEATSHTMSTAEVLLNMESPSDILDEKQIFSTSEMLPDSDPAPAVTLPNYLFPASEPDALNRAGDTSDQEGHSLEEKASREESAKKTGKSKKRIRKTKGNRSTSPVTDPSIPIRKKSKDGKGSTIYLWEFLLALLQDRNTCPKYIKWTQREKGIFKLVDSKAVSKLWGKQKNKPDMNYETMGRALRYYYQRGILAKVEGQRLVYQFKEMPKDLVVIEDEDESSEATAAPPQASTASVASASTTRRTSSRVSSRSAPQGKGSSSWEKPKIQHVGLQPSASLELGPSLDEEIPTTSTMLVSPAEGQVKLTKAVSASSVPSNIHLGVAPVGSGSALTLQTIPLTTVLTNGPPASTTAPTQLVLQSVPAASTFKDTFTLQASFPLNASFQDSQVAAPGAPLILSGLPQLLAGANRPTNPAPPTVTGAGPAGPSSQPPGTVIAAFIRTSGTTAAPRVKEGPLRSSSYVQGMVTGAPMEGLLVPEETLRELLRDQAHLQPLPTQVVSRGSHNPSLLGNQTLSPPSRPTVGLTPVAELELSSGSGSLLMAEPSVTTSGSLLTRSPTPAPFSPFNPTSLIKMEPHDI
Summary of the method: as §1

ELK4 = biological target: T9, ELK4 (Homo sapiens, UniProt P28324-2 1-405); conditions: protein: recombinant; tags: N-terminal GST; dsDNA, one strand shown
T9 sequence: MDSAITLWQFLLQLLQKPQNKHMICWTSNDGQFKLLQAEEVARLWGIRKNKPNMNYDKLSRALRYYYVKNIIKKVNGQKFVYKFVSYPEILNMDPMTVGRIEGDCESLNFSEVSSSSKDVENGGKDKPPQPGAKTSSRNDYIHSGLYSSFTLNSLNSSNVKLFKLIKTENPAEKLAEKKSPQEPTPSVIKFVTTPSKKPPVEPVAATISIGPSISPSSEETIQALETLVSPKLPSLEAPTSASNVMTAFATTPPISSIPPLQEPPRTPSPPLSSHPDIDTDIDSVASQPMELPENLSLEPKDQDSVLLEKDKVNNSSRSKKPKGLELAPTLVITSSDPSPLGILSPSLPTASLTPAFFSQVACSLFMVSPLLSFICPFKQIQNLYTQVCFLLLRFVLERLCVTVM
Summary of the method: as §1

ETV2 = biological target: T10, ETV2 (Homo sapiens, UniProt O00321 1-342); conditions: protein: recombinant; tags: N-terminal GST; dsDNA, one strand shown
T10 sequence: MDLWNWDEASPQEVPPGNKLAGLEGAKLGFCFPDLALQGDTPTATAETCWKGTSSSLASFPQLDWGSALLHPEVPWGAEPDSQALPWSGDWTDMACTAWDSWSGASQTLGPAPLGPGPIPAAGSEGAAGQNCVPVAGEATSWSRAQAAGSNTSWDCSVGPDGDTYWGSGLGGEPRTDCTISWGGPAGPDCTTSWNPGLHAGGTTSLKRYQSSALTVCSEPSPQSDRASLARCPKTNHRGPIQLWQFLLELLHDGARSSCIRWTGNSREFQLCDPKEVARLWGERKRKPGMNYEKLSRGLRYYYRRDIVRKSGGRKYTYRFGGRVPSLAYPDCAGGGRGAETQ
Summary of the method: as §1

ELF3 = biological target: T11, ELF3 (Homo sapiens, UniProt P78545 1-371); conditions: protein: recombinant; tags: N-terminal GST; dsDNA, one strand shown
T11 sequence: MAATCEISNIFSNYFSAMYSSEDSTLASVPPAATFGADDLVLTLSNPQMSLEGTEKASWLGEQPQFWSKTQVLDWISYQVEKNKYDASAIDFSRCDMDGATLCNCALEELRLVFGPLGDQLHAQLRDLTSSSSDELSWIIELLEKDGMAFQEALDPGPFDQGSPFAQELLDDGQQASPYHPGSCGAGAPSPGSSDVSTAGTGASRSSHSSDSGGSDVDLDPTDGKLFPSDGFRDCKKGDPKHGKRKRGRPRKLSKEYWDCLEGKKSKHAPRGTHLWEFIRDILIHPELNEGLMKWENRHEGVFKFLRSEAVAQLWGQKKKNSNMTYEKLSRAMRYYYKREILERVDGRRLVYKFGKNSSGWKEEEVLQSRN
Summary of the method: as §1

CRX = CRX (Homo sapiens, UniProt O43186 1-299); conditions: protein: recombinant; tags: N-terminal GST; dsDNA, one strand shown
CRX, sequence (O43186 whole entry): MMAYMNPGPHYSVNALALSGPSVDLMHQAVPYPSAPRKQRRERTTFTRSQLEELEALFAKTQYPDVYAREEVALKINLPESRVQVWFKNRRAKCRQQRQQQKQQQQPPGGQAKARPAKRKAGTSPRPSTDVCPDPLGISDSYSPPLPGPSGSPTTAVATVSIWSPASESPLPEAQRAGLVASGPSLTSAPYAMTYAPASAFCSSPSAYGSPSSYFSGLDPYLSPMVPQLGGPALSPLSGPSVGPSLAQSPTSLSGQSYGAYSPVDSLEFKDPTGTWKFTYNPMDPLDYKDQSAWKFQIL
Summary of the method: as §1

ETV1 = ETV1 (Homo sapiens, UniProt P50549 1-477); conditions: protein: recombinant; tags: N-terminal GST; dsDNA, one strand shown
ETV1, sequence (P50549 whole entry): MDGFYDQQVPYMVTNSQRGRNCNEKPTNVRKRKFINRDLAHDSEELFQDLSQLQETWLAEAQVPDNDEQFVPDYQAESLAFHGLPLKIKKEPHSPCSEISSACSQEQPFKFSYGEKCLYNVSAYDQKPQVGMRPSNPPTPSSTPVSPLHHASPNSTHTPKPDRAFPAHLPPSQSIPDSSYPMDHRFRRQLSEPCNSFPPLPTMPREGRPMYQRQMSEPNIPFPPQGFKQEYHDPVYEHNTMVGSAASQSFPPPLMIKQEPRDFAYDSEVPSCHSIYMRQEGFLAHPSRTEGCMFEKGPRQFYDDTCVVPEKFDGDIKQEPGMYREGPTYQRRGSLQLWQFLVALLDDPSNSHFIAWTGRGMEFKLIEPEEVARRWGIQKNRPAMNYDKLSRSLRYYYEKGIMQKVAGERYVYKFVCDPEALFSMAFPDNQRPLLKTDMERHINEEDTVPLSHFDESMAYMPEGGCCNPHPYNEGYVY
Summary of the method: as §1

In the case of ATCATC, the binding signal (FLI1) is reported as 1.17 fold enrichment (6-mer frequency, TF over GST control), the binding signal (ELK1) is reported as 1.2 fold enrichment (6-mer frequency, TF over GST control) and the binding signal (GABPA) is reported as 1.19 fold enrichment (6-mer frequency, TF over GST control). For the same sequence, the binding signal (ERG) was 1.17 fold enrichment (6-mer frequency, TF over GST control), the binding signal (ELF1) was 1.25 fold enrichment (6-mer frequency, TF over GST control) and the binding signal (EHF) was 1.25 fold enrichment (6-mer frequency, TF over GST control). For the same sequence, the binding signal (SPI1) was 1.14 fold enrichment (6-mer frequency, TF over GST control), the binding signal (SPIB) was 1.19 fold enrichment (6-mer frequency, TF over GST control) and the binding signal (ELK3) was 1.08 fold enrichment (6-mer frequency, TF over GST control). For the same sequence, the binding signal (FEV) was 1.11 fold enrichment (6-mer frequency, TF over GST control), the binding signal (ETV5) was 1.1 fold enrichment (6-mer frequency, TF over GST control) and the binding signal (HSF1) was 1.4 fold enrichment (6-mer frequency, TF over GST control). The binding signal (SPIC) was 1.24 fold enrichment (6-mer frequency, TF over GST control), the binding signal (ELF4) was 1.17 fold enrichment (6-mer frequency, TF over GST control) and the binding signal (ELK4) was 1.31 fold enrichment (6-mer frequency, TF over GST control). For the same sequence, the binding signal (ETV2) was 1.21 fold enrichment (6-mer frequency, TF over GST control), the binding signal (ELF3) was 1.26 fold enrichment (6-mer frequency, TF over GST control) and the binding signal (CRX) was 1.56 fold enrichment (6-mer frequency, TF over GST control). For the same sequence, the binding signal (ETV1) was 1.12 fold enrichment (6-mer frequency, TF over GST control).

From article PMC7862700, “An all-to-all approach to the identification of sequence-specific readers for epigenetic DNA modifications on cytosine”
